Bioassay records deposited in PubChem BioAssay by several laboratories.
LYPLA1 inh = LYPLA1 (human) inhibition in PME1 counter-screen | recombinant LYPLA1, FP-Rh probe fluorescence polarization | inhibition, % at 5.9 µM | 320,000 tested, 0.16% active | AID 2174;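 active = inhibition above the mean of all tested compounds plus 3 SD, set per campaign, cut at about 14% in these data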;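 also: inhibitors block serine hydrolase probe labeling of LYPLA1 so polarization falls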
LYPLA2 counter = counter-screen for PME1 inhibitors: inhibitors of human LYPLA2 | O95372 | recombinant LYPLA2, FP-Rh probe fluorescence polarization | inhibition, % at 5.9 µM | 320,000 tested, 0.38% active;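 active = inhibition above the screen-wide mean plus 3 SD, limit set per campaign, cut at about 26% in these data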
p97 inhibitor = human p97 ATPase inhibition. recombinant p97 ATPase, Kinase-Glo ATP luminescence, 3 h. 220,000 tested, 0.42% active. P55072. inhibition, % at 8 µM; in the data active = inhibition above about 15%
Rin1 Abl inh = human Rin1-Abl interaction inhibition. P00519+Q13671. TR-FRET Rin1/Abl binding, biochemical. inhibition, % at 7.35 µM. 360,000 tested, 0.4% active. AID 588664; in the data active = inhibition above about 5%, passing the limit was not always enough
PREPL inh = inhibits the human prolyl oligopeptidase-like enzyme. Q4J6C6. recombinant PREPL, fluorescence polarization activity-based probe. inhibition, % at 5.96 µM. 320,000 tested, 0.68% active
Target sequence (Q4J6C6 whole entry, looked up): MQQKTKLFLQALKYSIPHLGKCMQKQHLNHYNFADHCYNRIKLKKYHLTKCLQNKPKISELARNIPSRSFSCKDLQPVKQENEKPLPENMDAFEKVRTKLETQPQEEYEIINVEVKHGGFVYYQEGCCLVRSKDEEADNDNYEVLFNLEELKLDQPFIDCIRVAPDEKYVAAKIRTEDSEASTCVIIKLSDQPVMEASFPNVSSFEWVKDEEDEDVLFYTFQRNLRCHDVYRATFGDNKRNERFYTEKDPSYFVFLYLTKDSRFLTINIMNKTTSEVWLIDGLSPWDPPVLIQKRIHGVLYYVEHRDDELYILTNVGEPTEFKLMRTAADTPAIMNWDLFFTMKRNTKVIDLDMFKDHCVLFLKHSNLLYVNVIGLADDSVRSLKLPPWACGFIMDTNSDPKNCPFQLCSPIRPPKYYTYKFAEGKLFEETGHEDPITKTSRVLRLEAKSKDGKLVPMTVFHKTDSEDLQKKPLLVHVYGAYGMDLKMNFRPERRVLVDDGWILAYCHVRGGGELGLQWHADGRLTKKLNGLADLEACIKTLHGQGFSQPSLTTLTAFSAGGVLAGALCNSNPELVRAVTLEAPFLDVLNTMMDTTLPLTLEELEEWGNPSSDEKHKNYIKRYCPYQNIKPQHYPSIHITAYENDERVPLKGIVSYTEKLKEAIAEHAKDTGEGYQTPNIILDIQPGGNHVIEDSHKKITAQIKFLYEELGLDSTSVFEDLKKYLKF
Hck-Nef inh = inhibitors of human Hck kinase activated by Nef | P08631 | Recombinant Hck-YEEI plus Nef, Z-Lyte FRET kinase assay | inhibition, % at 20 µM | 220,000 tested, 0.68% active;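 active = Hck-Nef kinase inhibition above about 50%, limit read from the data; inactive = inhibition below that limit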
PREPL inh cf = confirmation of human PREPL enzyme inhibitors. shares compounds with PREPL inh. AID 2803. 2,000 tested, 67% active. inhibition, % at 5.96 µM. recombinant PREPL, fluorescence polarization activity probe
Each line names hits and unclear results; the compound was inactive in the other large screens (follow-up assays come after a bar, where shown). Rows were chosen to be rich in hits. Some 1.7% of all compounds tested hit in one or more screens of this group. Rule as the data show it, unless noted: active = inhibition above about 43%; inactive = the rest.

Nc1c(Br)cc2c(c1Br)C(O)c1ccccc1-2 (stereo not given)	none (no result: LYPLA1 inh, LYPLA2 counter, p97 inhibitor, PREPL inh, Hck-Nef inh)
COc1cc(/C=C/[N+](=O)[O-])ccc1OC(=O)/C=C/c1ccc(F)cc1	PREPL inh 47 (no result: p97 inhibitor, Hck-Nef inh) | PREPL inh cf 46
CC(=O)c1ccc(S(=O)(=O)NC2CC(=O)N(c3ccc(C)c(C)c3)C2)cc1 (stereo not given)	none (no result: p97 inhibitor, Hck-Nef inh)
Nc1ccc(N(c2ccccc2)c2ccc(N)cc2)cc1	PREPL inh 47.7 | PREPL inh cf inactive
CCN1/C(=C/c2ccc3ccccc3[n+]2CCCS(=O)(=O)[O-])C=Cc2cc(C)ccc21	none (no result: LYPLA1 inh, LYPLA2 counter, p97 inhibitor, PREPL inh, Hck-Nef inh)
Cc1c(CCOC(=O)c2cc([N+](=O)[O-])cc([N+](=O)[O-])c2)sc[n+]1CC(=O)c1ccccc1	PREPL inh 56 | PREPL inh cf 50
CC(=O)c1ccc(OCc2nnn(CC(=O)NS(=O)(=O)c3ccc(C)cc3)c2-c2ccccc2)cc1	none (no result: LYPLA1 inh, LYPLA2 counter, p97 inhibitor, PREPL inh, Hck-Nef inh)
COc1ccc(-c2nnc(Nc3nc4c(OC)cccc4s3)o2)c(OC)c1	none
CCN1/C(=C/c2ccc3ccccc3[n+]2CC)C=Cc2ccccc21	PREPL inh 47 | PREPL inh cf 49
CCOc1ccc(-c2nnc(NC(=O)Cc3cc(OC)c(OC)c(OC)c3)o2)cc1	none (no result: p97 inhibitor, Hck-Nef inh)
COc1ccc(-n2c(C)cc(/C=C3\SC(=S)NC3=O)c2C)cc1	none
CCc1c(C)nc2cc(-c3ccc(OC)c(OC)c3)nn2c1N1CCCC1	PREPL inh 45 | PREPL inh cf inactive
O=S1(=O)NC(C2CC2c2ccccc2)CCO1 (stereo not given)	none (no result: p97 inhibitor, Hck-Nef inh)
CCc1ccc(CNc2ccc3c(c2)ncn3C(C)(C)C)cc1	PREPL inh 48 (no result: p97 inhibitor, Hck-Nef inh) | PREPL inh cf 50
COc1ccc(-c2cc(-c3ccc(OC)c(OC)c3)n[nH]2)c(O)c1	PREPL inh 46 | PREPL inh cf inactive
Cc1ccc(S(=O)(=O)Nc2ccc3c(c2)CC(=O)N([C@H](C)CO)C[C@H](C)[C@H](CN(C)Cc2ccc4c(c2)OCO4)O3)cc1	PREPL inh 51 (no result: LYPLA1 inh, LYPLA2 counter, p97 inhibitor, Hck-Nef inh) | PREPL inh cf 53
CCOC(=O)CN(C(=O)COC(=O)C1=NNC(=O)CC1)c1ccc(F)cc1	none (no result: LYPLA1 inh, LYPLA2 counter, p97 inhibitor, Hck-Nef inh)
COc1ccc(-c2ccc(C#N)c(SCC(=O)OCc3ccccc3)n2)cc1OC	PREPL inh 58 | PREPL inh cf inactive
O=C(O)c1ccc(N2C(=O)/C(=C/C=C/c3ccccc3)SC2=S)cc1	none
COc1ccc(C(=O)Nc2ccc(-c3ccc(C)o3)cc2)cc1S(=O)(=O)N1CCOCC1	PREPL inh 63 | PREPL inh cf inactive
COc1ccc(/C=C/c2nc3ccccc3n2Cc2ccccc2OC)cc1	PREPL inh 49.4 | PREPL inh cf 47.0
Cc1ccc(Nc2nc(NCc3ccco3)c3ccccc3n2)cc1	PREPL inh 57.1 | PREPL inh cf 44.7
CN1CCN(CCCNC(=O)c2ccc3c(c2)N(Cc2ccc(F)cc2)CCS3)CC1	PREPL inh 44 (no result: p97 inhibitor, Hck-Nef inh) | PREPL inh cf inactive
Cc1cc(NC(=O)CSc2nnc(-c3cccc(F)c3)n2N)no1	none (no result: p97 inhibitor, Hck-Nef inh)
Nc1nc(=O)c2ccccc2s1	none (no result: LYPLA1 inh, LYPLA2 counter, p97 inhibitor, PREPL inh, Hck-Nef inh)
COc1ccc(N2CCN(C(=O)CN3C(=O)NC4(CCCCCC4)C3=O)CC2)cc1	none (no result: p97 inhibitor, Hck-Nef inh)
CCOc1ccc(C(=O)NC(=S)Nc2ccc(N3CCCCC3)cc2)cc1[N+](=O)[O-]	none
CCOC(=O)C1(CCOc2ccccc2)CCN(Cc2cc(OC)ccc2OC)CC1	PREPL inh 50 (no result: p97 inhibitor, Hck-Nef inh) | PREPL inh cf inactive
CCCn1c(CCNc2nc(-c3cccc(Br)c3)cs2)nc2ccccc21	none (no result: LYPLA1 inh, LYPLA2 counter, p97 inhibitor, PREPL inh, Hck-Nef inh)
CCS(=O)(=O)C1=NSC2=NC(=O)/C(=C\c3ccc(OC(=O)c4ccco4)c(OC)c3)C(=N)N21	PREPL inh 53.1 (no result: p97 inhibitor, Hck-Nef inh) | PREPL inh cf 77.1
CCOC(=O)c1ccc(S(=O)(=O)N2CC(=O)Nc3ccccc32)cc1	none (no result: p97 inhibitor, Hck-Nef inh)
CN(C)c1ccc(C(O)P(=O)(OCc2ccccc2)c2ccc(N(C)C)cc2)cc1 (stereo not given)	PREPL inh 51 | PREPL inh cf 53
COc1ccc(C(CNC(=O)COc2ccccc2C)N2CCCCC2)cc1 (stereo not given)	none (no result: p97 inhibitor, Hck-Nef inh)
O=C1NC(Cc2c[nH]c3ccccc23)C(=O)N1CCOc1ccc(F)cc1 (stereo not given)	none
CC(C)(C)n1cnc2cc(NCc3ccc(Br)cc3)ccc21	PREPL inh 54 (no result: p97 inhibitor, Hck-Nef inh) | PREPL inh cf 63
CCOc1ccc(CNc2ccc(N3CCN(Cc4ccccc4)CC3)cc2)cc1	none (no result: p97 inhibitor, Hck-Nef inh)
C[C@@H]1CN([C@@H](C)CO)C(=O)Cc2cc(NC(=O)Nc3ccc4c(c3)OCO4)ccc2O[C@@H]1CN(C)C(=O)NC1CCCCC1	PREPL inh 54 (no result: LYPLA1 inh, LYPLA2 counter, p97 inhibitor, Hck-Nef inh) | PREPL inh cf 46
Cc1[nH][nH]c(=O)c1C(c1ccc(Br)cc1)c1c(C)[nH][nH]c1=O	none (no result: p97 inhibitor, Hck-Nef inh)
CN(Cc1ccccc1)Cc1c(O)ccc2ccccc12	none (no result: p97 inhibitor, Hck-Nef inh)
C=CCOc1ccc(C=NNc2ccc(S(=O)(=O)Nc3ccccc3C(=O)O)cc2[N+](=O)[O-])cc1OC	PREPL inh 62 (no result: LYPLA1 inh, LYPLA2 counter, p97 inhibitor, Hck-Nef inh) | PREPL inh cf inactive
COc1ccc(Cn2c(SCc3ccccc3C)nc3cc(OC)c(OC)cc3c2=N)cc1	PREPL inh 62 | PREPL inh cf 59
COc1ccc(/C=N/Nc2cc(C)nc3ccc(OC)cc23)c(OC)c1	PREPL inh 88.6 (no result: p97 inhibitor, Hck-Nef inh) | PREPL inh cf 80.8
Cc1ccc2nc3c(cc(C(=O)NCCc4ccccc4)c(=N)n3CCN3CCOCC3)c(=O)n2c1	PREPL inh 45 (no result: p97 inhibitor, Hck-Nef inh) | PREPL inh cf inactive
COc1cccc(-c2ccc(SCC(=O)NC3CCCCC3)nn2)c1	PREPL inh 44 (no result: p97 inhibitor, Hck-Nef inh) | PREPL inh cf inactive
C(=Nc1ccc(Nc2ccccc2)cc1)c1ccc2ccccc2c1	Rin1 Abl inh 14, PREPL inh 95 | PREPL inh cf inactive
Cc1ccc(OCC(=O)Nc2ccc(N3CCN(C(=O)c4ccco4)CC3)cc2)cc1C	PREPL inh 52 | PREPL inh cf 57
Fc1c(F)c(F)c(/C=N/NC(=S)Nc2cccnc2)c(F)c1F	none
Cn1c(=O)c(NC2CCCCC2)c2c3c(cccc31)C(=O)c1ccccc1-2	none (no result: LYPLA1 inh, LYPLA2 counter, PREPL inh)
NNC(=O)c1oc2nc(-c3ccco3)cc(-c3ccco3)c2c1N	PREPL inh 47 | PREPL inh cf 57
Cc1cc(C)c(S(=O)(=O)N2CCCCC2CCNC(=O)C(=O)NCc2ccco2)c(C)c1 (stereo not given)	none (no result: p97 inhibitor, Hck-Nef inh)
CCOc1cc(CNc2ccc(O)cc2)ccc1OCc1ccc(Cl)cc1Cl	PREPL inh 57.1 | PREPL inh cf 50.8
CC1Cc2cc(S(=O)(=O)N3CCC(C(=O)N4CCCCC4)CC3)ccc2N1C(=O)C1CC1 (stereo not given)	none (no result: p97 inhibitor, Hck-Nef inh)
CCS(=O)(=O)c1ccc(O)c(NC(=O)c2ccc(S(=O)(=O)N3CCCCCC3)cc2)c1	none (no result: LYPLA1 inh, LYPLA2 counter, p97 inhibitor, Hck-Nef inh)
CCOc1ccc(C(O)(c2ccccc2)C(CN2CCCC2)c2ccccc2)cc1 (stereo not given)	none (no result: p97 inhibitor, Hck-Nef inh)
